Screening data as filed in PubChem BioAssay.
Rce1 inhib: blocks yeast Ras-converting enzyme. yeast membranes, quenched prenylated peptide cleavage fluorescence. Q03530. AID 2563. calls only. 0.27% of 290,000 active;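 active = fall in fluorescence gain of 50% or more versus controls, with final raw signal at or below 3038400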;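 also: plate controls were neutral control wells for no effect and wells lacking membranes for full effect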
Target sequence (Q03530 whole entry, looked up): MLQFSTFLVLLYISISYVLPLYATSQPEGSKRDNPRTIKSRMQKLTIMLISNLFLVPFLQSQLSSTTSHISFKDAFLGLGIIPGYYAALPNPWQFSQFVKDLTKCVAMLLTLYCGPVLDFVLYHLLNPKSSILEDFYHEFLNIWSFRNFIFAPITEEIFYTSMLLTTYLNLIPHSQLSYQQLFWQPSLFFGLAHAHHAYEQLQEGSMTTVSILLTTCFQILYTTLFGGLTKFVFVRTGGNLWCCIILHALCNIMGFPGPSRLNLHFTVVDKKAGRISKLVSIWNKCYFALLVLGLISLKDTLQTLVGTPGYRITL
ABHD5-PLIN5 inh: inhibitors of human ABHD5-perilipin-5 interaction; Q00G26+Q8WTS1; Split G. princeps luciferase complementation, luminescence, 4 h; inhibition, % at 4 µM; 0.78% of 360,000 active;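 active = inhibition above the mean inhibition across every tested compound plus 3 SD, cut at about 22% in these data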;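 also: 0% = DMSO only wells and the 100% control is not disclosed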
Exocytosis inh: blocks lytic granule exocytosis | TALL-104 LAMP-1 surface exposure, flow cytometry; cells stimulated with thapsigargin and PMA | inhibition, % at 10 µM | 0.66% of 360,000 active | AID 651702;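 active = inhibition above about 55%, limit read from the data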
M18AAP inhibitor: blocks P. falciparum M18 aspartyl aminopeptidase. 1.2% of 290,000 active. recombinant PfM18AAP, H-Glu-NHMec fluorogenic cleavage. inhibition, % at 7.35 µM;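 active = inhibition above the campaign mean inhibition over all tested compounds plus 3 SD, cut at about 28% in these data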;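 also: 0% = plate median of test compound wells and 100% = 2 mM ZnCl2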
Platelet DG rel: platelet dense granule release activity | human platelet-rich plasma, SFLLRN dense granule ATP release, luminescence | inhibition, %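 (compounds screened at 7.5 µM in platelet-rich plasma)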 | 0.22% of 300,000 active;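 active = mean replicate score, as percent of positive control, at or above 50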
Active calls of the source: *; i = inactive; · = not tested or not shown; + = active, no number. Rows were chosen to be rich in hits. Some 2.6% of all compounds tested hit in one or more screens of this group.

SMILES | Rce1 inhib | ABHD5-PLIN5 inh | Exocytosis inh | M18AAP inhibitor | Platelet DG rel
Cc1ccc(-c2ccc(/C=C(\C#N)C(=O)Nc3cc(C)nn3-c3ccccc3)o2)cc1 | i | · | · | -5 | 1
Nc1ccc(Cc2ccc(N)c(C(=O)O)c2)cc1C(=O)O | + | -6 | -3 | -4 | -2
O=C(COC(=O)C1CC1)Nc1ccc(N=Nc2ccccc2)cc1 | i | 11 | 1 | -4 | -15
O=C1CSC(c2nn(-c3ccccc3)cc2-c2cc3ccccc3oc2=O)N1Cc1ccco1 (configuration not stated) | · | 23* | 1 | 5 | 18
COc1cccc(-c2nc3ccc(O)cc3c(=O)o2)c1 | · | -1 | -1 | 2 | 52*
CN(CC(=O)Nn1cnnc1)S(=O)(=O)c1ccc(Br)cc1 | i | -4 | -2 | 30* | 13
Cc1c(CCC(=O)O)c(=O)oc2cc(OCc3ccccc3Br)ccc12 | i | -3 | 6 | -2 | 4
Cn1c(=O)c2cc(S(=O)(=O)NC(C(=O)NC3CCCCC3)c3ccccc3)ccc2n(C)c1=O (configuration not stated) | · | -2 | -5 | -1 | ·
COc1cc(/C=N/NC(=O)c2nonc2C)ccc1O | i | -4 | 6 | 6 | 53*
Cc1ccc(C(=O)N/N=C\c2ccc(-c3ccc([N+](=O)[O-])cc3)o2)cn1 | i | 0 | 5 | 12 | 12
O=S(=O)(Nc1ccc2c(c1)OCCO2)c1cccc2nsnc12 | i | 3 | 0 | 5 | 4
COC(=O)CS(=O)(=O)c1nnc([C@H](Cc2ccccc2)NC(=O)OC(C)(C)C)o1 | i | 56* | 23 | -40 | 29
COc1ccc(C=C(C#N)C(=O)c2ccccc2)cc1 | · | 7 | -5 | · | ·
N#C/C(=C\c1ccc([N+](=O)[O-])o1)C(=O)Nc1ccc(F)cc1 | i | 15 | 86* | 10 | 25
COc1cccc(/C=N/NC(=O)c2cc3cc([N+](=O)[O-])ccc3s2)c1O | i | 0 | 69* | -11 | 5
CCOC(=O)c1c(-c2ccc(-c3ccccc3)cc2)csc1NC(=O)c1cccc(N2C(=O)CCC2=O)c1 | i | 3 | -5 | -2 | -22
CCN1/C(=C/c2ccc3cc(C)ccc3[n+]2CC)Sc2ccccc21 | i | 23* | 45 | 49* | 3
COc1ccccc1NNC(=O)C(O)(c1ccccc1)c1ccccc1 | i | -4 | 104* | -39 | 16
Cc1c2c(n3c(nc4ccccc43)c1C#N)N(CCCN(C)C)CC2 | + | -9 | 15 | 6 | -2
O=C(Nc1cccc(O)c1)c1noc2c1CCc1ccccc1-2 | i | -8 | 0 | -3 | 51*
CCOC(=O)CNC(=S)n1cnc(N)n1 | i | -10 | -2 | 57* | -4
C/C(=N/OC(=O)c1ccc(C)cc1)c1cccs1 | i | -3 | -2 | -7 | 59*
O=C1CSC(=S)N1/N=C/c1cc(Br)ccc1O | i | · | · | 35* | -2
COc1ccccc1C1C=C(c2ccc(Cl)cc2)Nc2nc(NS(C)(=O)=O)nn21 (configuration not stated) | i | · | · | -1 | -2
Nc1nnc(N)c2ccccc12 | i | 3 | -1 | 3 | 3
SMILES | Rce1 inhib | ABHD5-PLIN5 inh | Exocytosis inh | M18AAP inhibitor | Platelet DG rel
N=C1/C(=C/c2coc3ccccc3c2=O)C(=O)N=C2SC(c3ccco3)=NN12 | i | 13 | 5 | 29* | 15
Cc1cccc(C)c1NC(=O)c1nc(S(=O)(=O)Cc2ccccc2)ncc1Cl | i | 71* | 47 | -68 | 17
COc1ccc(/C=C/c2nc3ccccc3n2C)cc1 | + | 7 | -1 | 2 | 113*
CCC(C)Sc1cc(-c2nc3ccccn3c2NC2CCCCC2)ccc1OC (configuration not stated) | + | -3 | 2 | · | -2
CC1(C)CC(NC(=S)Nc2ccc(S(N)(=O)=O)cc2)CC(C)(C)N1 | i | -4 | -3 | 2 | 14
Cc1cc(N)c2cc(NC(=O)/C=C/c3ccccc3Cl)ccc2n1 | + | 10 | 15 | -3 | 0
Nc1nc2c(ncn2C2CCCC2)c(=O)[nH]1 | · | 4 | 6 | · | ·
CSc1ccc(C(=S)N2CCCCCC2)cc1 | i | -6 | 18 | 4 | -1
CC(C)CSc1nnc2c3ccccc3n(C)c2n1 | i | 0 | 3 | -1 | 2
O=[N+]([O-])c1ccc(/C=N/N=C/c2ccc([N+](=O)[O-])o2)o1 | · | 10 | 63* | 18 | ·
COc1ccc(C=CC(=O)c2c(OC)cc(OC)c(OC)c2O)cc1 | · | 23* | -3 | · | ·
COc1ccccc1/C=C/C(=O)/C=C/c1ccccc1O | · | 11 | 27 | -12 | ·
COc1ccccc1C(=O)Nc1ccc(S(=O)(=O)Nc2onc(C)c2C)cc1 | i | 2 | 4 | 3 | 0
CC1(C)C2([N+](=O)[O-])CN3CC1([N+](=O)[O-])CN(C2)C31CCCC1 | i | 2 | -3 | 0 | 6
COc1cccc2oc3ccc(C#Cc4ccccn4)cc3c(=O)c12 | i | 5 | -1 | 13 | 62*
O=C(N/N=C/c1ccc([N+](=O)[O-])o1)c1ccc2c(c1)OCO2 | i | -4 | 6 | 30* | -9
CS(=O)(=O)c1ccc(CNC(=O)C2(C(F)(F)F)CC(CCCO)CCCO2)cc1 (configuration not stated) | i | · | · | · | 0
O=[N+]([O-])c1ccc(-c2cnc(SC(c3ccccc3)c3ccccc3)[nH]2)cc1 | + | -17 | 4 | -1 | -13
COC(=O)c1ccccc1OC(=O)c1cc2ccccc2oc1=O | i | 2 | 2 | 0 | -2
S=C1Cc2ccccc2N1 | i | 86* | 94* | 8 | -2
COc1ccc2cc(C(=O)C3CCCN(C(=O)c4cc(=O)n(C)c(=O)n4C)C3)ccc2c1 (configuration not stated) | + | 5 | -1 | 3 | 4
Cc1ccccc1CSc1nnnn1-c1ccc(C(N)=O)cc1 | i | -4 | -10 | 3 | 0
COc1cc(OC)cc(C(=O)NCCCCCCNC(=O)c2cc(OC)cc(OC)c2)c1 | · | 2 | 6 | · | ·
CC(C)Cc1n[nH]c(=O)[nH]1 | i | -4 | 1 | 8 | -12
Nc1nc(=S)c2ncn(C3CCCC3)c2[nH]1 | i | -4 | -5 | 36* | -15
